Test [1] in a line: compounds binding Alexa647 anti-His antibody – biochemical, small-molecule microarray, 635 nm fluorescence, artefact control for SMM control protein annotation, primary screen (AID 1128).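 Further: score merges feature fluorescence with signal-to-noise for each printed compound spot.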 As to conditions: higher = more signal.
Test [2] relates to Human papillomavirus type 1a E7 protein (residues 1-88). The test can be described thus: HPV1a E7 small-molecule binders, primary screen, biochemical, small-molecule microarray, residues 1-88, 635 nm (AID 1129). Particulars: small-molecule microarray binding, fluorescence 635 nm; higher = more signal.
For test [3], the target named is Focal adhesion kinase 1 (Homo sapiens) (UniProt Q05397). The test can be described thus: PTK2 protein binding on printed compound slides – biochemical, small-molecule microarray, 635/667 nm fluorescence, BSA, DTT, primary screen (AID 1130).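 Further: composite of spot emission at 667 nm and signal to noise over triplicate slides.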 Particulars: 635 nm fluorescence, higher = more signal.
Chain of Focal adhesion kinase 1 (Homo sapiens) (Q05397 whole entry, looked up): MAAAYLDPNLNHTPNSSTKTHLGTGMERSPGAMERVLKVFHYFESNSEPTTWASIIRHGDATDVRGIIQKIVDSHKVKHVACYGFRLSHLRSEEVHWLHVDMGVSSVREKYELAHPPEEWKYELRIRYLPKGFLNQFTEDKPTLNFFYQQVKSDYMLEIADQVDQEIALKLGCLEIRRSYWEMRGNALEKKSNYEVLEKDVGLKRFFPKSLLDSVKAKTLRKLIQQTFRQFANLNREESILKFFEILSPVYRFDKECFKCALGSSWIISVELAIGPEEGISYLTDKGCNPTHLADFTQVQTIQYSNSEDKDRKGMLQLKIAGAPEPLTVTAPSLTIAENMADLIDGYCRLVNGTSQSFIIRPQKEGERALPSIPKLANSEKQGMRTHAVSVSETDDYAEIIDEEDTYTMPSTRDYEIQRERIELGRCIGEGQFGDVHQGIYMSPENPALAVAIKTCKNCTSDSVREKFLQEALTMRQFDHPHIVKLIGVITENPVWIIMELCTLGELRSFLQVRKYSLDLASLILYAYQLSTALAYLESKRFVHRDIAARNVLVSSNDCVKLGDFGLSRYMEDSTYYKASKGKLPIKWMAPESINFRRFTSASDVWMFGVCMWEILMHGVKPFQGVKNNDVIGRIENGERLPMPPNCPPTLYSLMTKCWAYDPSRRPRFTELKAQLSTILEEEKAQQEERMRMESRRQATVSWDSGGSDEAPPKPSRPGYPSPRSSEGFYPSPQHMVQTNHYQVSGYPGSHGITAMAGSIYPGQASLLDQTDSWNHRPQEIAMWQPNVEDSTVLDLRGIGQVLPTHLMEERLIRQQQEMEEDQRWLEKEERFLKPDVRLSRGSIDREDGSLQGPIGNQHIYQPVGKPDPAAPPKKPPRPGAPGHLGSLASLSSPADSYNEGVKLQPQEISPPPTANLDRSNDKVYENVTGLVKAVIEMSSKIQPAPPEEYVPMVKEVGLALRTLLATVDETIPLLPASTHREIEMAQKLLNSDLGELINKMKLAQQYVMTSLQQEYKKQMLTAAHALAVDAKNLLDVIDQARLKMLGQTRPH
Test [4] concerns Fibrinogen (Alexa647-labelled). The experiment in a line: Alexa647-fibrinogen binding to printed small molecules – biochemical, small-molecule microarray, 635/667 nm fluorescence, artefact control for SMM control-protein annotation, profiling panel (AID 1131).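 Further: z-score merges 667 nm fluorescence with per-spot signal-to-noise over triplicate slides.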 As to conditions: fibrinogen-A647 binding fluorescence, higher = more signal.
The target in test [5] is Follistatin (Homo sapiens) (UniProt P19883). The test can be described thus: FST protein binding to printed compounds – biochemical, small-molecule microarray, 635/667 nm fluorescence, primary screen (AID 1132). Particulars: 635 nm fluorescence, higher = more signal.
Chain of Follistatin (Homo sapiens) (P19883 whole entry, looked up): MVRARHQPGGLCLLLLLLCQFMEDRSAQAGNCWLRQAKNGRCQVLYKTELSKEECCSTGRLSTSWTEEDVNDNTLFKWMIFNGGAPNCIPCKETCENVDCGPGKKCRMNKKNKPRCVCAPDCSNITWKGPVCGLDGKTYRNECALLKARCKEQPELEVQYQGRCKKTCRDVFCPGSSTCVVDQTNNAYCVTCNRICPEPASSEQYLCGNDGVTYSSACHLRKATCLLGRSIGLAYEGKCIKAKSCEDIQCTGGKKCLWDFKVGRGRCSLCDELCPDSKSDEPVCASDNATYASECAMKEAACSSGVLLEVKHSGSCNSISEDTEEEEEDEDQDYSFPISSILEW
For test [6], the target named is Fibroblast growth factor 2 (Homo sapiens) (UniProt P09038). The test can be described thus: basic fibroblast growth factor binding to printed compounds – biochemical, small-molecule microarray, 635/667 nm fluorescence, primary screen (AID 1133). As to conditions: FGF2, fluorescence 635/667, higher = more signal.
Chain of Fibroblast growth factor 2 (Homo sapiens) (P09038 whole entry, looked up): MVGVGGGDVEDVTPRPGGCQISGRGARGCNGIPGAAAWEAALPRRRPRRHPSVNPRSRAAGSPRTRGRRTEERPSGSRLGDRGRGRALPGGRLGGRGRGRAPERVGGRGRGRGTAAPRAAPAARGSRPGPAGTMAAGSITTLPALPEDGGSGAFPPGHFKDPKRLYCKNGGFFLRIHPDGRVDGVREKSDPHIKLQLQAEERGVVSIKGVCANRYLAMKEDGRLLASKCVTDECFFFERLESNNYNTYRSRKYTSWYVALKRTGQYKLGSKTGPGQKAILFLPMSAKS
Test [7] is described as follows: JC-1 mitochondrial potential readout, lung cancer cells – cell-based, A549, JC-1 fluorescence, basal, 24 h, 100 nL, profiling panel (AID 1138).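 Further: A549 lung adenocarcinoma cells under basal conditions with no added stimulus; test concentration not given here.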 As to conditions: higher = more signal.
For the next test, the system named is Lefty1. The experiment in a line: Lefty1 protein binding to printed compounds – biochemical, small-molecule microarray, 635/667 nm fluorescence, primary screen (AID 1139). Particulars: fluorescence 635/667, higher = more signal.
Test [8] concerns wheat germ agglutinin (Triticum aestivum), Alexa647-labelled. The test can be described thus: Alexa647-WGA lectin binding to printed small molecules – biochemical, small-molecule microarray, 635/667 nm fluorescence, artefact control for SMM control-protein annotation, profiling panel (AID 1140).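 Further: score merges 667 nm feature emission with signal to noise over triplicate slides.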 As to conditions: WGA-A647 binding, 635 nm fluorescence, higher = more signal.
For test [9], the target named is Luciferin 4-monooxygenase (Photinus pyralis) (UniProt P08659). The test can be described thus: inhibition of purified Photinus pyralis luciferase – biochemical, luminescence, purified enzyme, 2006 set, primary screen (AID 1141).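 Further: cell-free assay with purified firefly luciferase at 100 ng per well in PBS; test concentration not given here.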 Particulars: purified firefly luciferase, SteadyGlo luminescence, 30 min; higher = more signal, called active from +8 up or from −8 down.
Chain of Luciferin 4-monooxygenase (Photinus pyralis) (P08659 whole entry, looked up): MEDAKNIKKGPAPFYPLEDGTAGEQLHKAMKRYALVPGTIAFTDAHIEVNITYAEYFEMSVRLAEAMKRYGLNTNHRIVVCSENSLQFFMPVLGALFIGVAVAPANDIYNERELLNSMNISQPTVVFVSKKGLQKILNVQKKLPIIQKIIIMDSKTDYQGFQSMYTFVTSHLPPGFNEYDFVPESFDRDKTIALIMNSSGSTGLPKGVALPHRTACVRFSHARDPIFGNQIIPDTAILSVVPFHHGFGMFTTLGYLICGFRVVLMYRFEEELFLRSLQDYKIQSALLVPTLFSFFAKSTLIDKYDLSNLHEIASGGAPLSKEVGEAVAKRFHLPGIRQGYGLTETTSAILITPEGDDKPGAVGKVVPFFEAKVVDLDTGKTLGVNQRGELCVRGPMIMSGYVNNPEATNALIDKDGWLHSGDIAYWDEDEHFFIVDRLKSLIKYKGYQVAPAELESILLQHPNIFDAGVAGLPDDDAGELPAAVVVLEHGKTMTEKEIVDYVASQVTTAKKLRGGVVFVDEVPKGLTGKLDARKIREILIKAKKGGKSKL
Test [10] relates to Wnt5a (protein binding on small-molecule microarray). The test can be described thus: small molecules binding Wnt5a protein – biophysical, small-molecule microarray, 635/667 nm fluorescence, primary screen (AID 1142).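 Further: fluorescence read at 667 nm with signal to noise per printed feature.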 As to conditions: 635 nm fluorescence, higher = more signal.
Test [11] can be described thus: ATP-based viability of Huh7 replicon cells – cell-based, CellTiter-Glo luminescence, basal, 48 h, cytotoxicity control for HCV replication inhibitor project, primary screen (AID 1143).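 Further: Huh7 hepatoma cells carrying a hepatitis C replication reporter with no stimulus; test concentration not given here.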 Particulars: higher = more signal, called active from +8 up or from −8 down.
The nature of test [12]: Pseudomonas biofilm growth suppression – PAO1 strain, BacTiter-Glo luminescence, LB-PBS, primary screen (AID 1144). As to conditions: P. aeruginosa PAO1 biofilm, 12 h, higher = more signal.
Test [13] can be described thus: basal CRE-LacZ reporter activity in PC12 – cell-based, unstimulated, primary screen (AID 1145). As to conditions: no forskolin, luminescence, 4.5 h, higher = more signal, called active from +8 up or from −8 down.
Test [14] can be described thus: forskolin-driven CRE-LacZ activity in PC12 – cell-based, CRE-LacZ reporter, forskolin-stimulated, primary screen (AID 1146).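 Further: PC12 cells with 6xCRE LacZ reporter stimulated by forskolin 10 µM; beta-galactosidase reporter signal reflecting CREB driven transcription.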 As to conditions: luminescence, 4.5 h, higher = more signal, called active from +8 up or from −8 down.
Test [15] deals with Streptavidin (Streptomyces avidinii) (UniProt P22629). The test can be described thus: compounds binding control protein streptavidin – biophysical, small-molecule microarray, 635/667 nm fluorescence, artefact control for SMM compound annotation, primary screen (AID 1147).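 Further: signal reflects streptavidin binding to arrayed compounds as a control protein.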 As to conditions: higher = more signal.
Chain of Streptavidin (Streptomyces avidinii) (P22629 whole entry, looked up): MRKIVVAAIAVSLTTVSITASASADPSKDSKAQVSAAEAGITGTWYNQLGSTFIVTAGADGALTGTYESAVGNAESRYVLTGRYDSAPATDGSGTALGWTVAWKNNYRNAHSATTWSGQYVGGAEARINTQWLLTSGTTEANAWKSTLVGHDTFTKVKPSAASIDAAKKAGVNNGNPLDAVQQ
Test [16] in a line: probe aInhba binding on compound microarray – biochemical, small-molecule microarray, 635/667 nm fluorescence, primary screen (AID 1148).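 Further: score merges 667nm spot fluorescence with signal-to-noise for antibody binding to printed compounds.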 Particulars: higher = more signal.
Test [17] concerns the target Torsin-1A (Homo sapiens) (UniProt O14656). The test can be described thus: TOR1A wild-type binding on microarray – cell lysate, small-molecule microarray, lysate, 635/667 nm, primary screen (AID 1149). As to conditions: COS7 hTOR1A-WT lysate, 635 nm fluorescence, higher = more signal.
For test [18] the target is unchanged. The test can be described thus: torsin A mutant lysate binding on microarrays – cell lysate, small-molecule microarray, COS7 lysate, 635/667 nm fluorescence, primary screen (AID 1150).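 Further: score pools 667 nm emission and signal to noise measuring lysate protein binding.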 Particulars: COS7 hTOR1A mutant lysate, 635 nm fluorescence, higher = more signal.
The test system of test [19] is Sonic hedgehog protein (Shh). The experiment in a line: Sonic hedgehog microarray binding compounds – biochemical, small-molecule microarray, 635/667 nm fluorescence, primary screen (AID 1151).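 Further: Shh protein binding to compounds spotted on small-molecule microarray slides; score combines spot fluorescence intensity with signal-to-noise across triplicate slides.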 Particulars: 635 nm fluorescence, higher = more signal.

Composite z-score and z-score data for three compounds are collected here from PubChem BioAssay.

Activity calls are given as the source filed them. Unless noted, how the calls were made is not given here.

Chain of Torsin-1A (Homo sapiens) (O14656 whole entry, looked up): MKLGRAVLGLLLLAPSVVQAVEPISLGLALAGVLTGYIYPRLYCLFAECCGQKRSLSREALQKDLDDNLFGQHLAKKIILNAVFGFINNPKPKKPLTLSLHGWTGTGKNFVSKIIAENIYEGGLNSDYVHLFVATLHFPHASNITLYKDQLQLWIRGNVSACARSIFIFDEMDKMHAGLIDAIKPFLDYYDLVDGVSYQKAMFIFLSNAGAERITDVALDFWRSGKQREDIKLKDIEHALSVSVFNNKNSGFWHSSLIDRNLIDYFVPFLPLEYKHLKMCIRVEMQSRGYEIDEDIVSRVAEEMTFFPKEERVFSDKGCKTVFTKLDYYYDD

As for `C[C@H]1ON(c2ccc(C(=O)OC(C)(C)C)cc2)[C@@H](c2ccc(O)cc2)[C@@H]1C(=O)N1C(=O)OC[C@@H]1c1ccccc1`, the composite z-score in test [1] was 0.82; in test [2] it was 1.13; in test [3], 0.429; in [4], 0.935; in test [5], 1.22; in [6], 1.4. Besides, the composite z-score is 0.724 in the test with Lefty1; 0.38 in [8]; 0.382 in [10]; 0.179 in test [15]; -0.114 in test [16]; -0.0484 with Torsin-1A (Homo sapiens) [17]. Further, the composite z-score with Torsin-1A (Homo sapiens) [18] was found to be 0.39; in [19] it was 1.97. In addition, the z-score in test [7] is -0.802; in test [9], -0.587 (inactive); in test [11], -2.3 (inactive); in [12], -0.0446 (inactive); in test [13], 0.846 (inactive); in test [14] it was 0.0621 (inactive).

Consider `CC(C)N1CC=CC23O[C@@H]4C=CCOC(=O)[C@@H]4[C@H]2C(=O)N(C(C)CO)[C@@H]3C1=O` (stereo not given in full), for which the composite z-score in test [1] was -0.221; in test [2] it was -0.915; in [3], -0.202; in test [4], -0.179; in test [5], -0.901; in [6], -0.678. In addition, the composite z-score was -0.941 in the test with Lefty1; -0.158 in test [8]; -0.517 in test [10]; -0.23 in test [15]; -0.161 in [16]; -1.33 with Torsin-1A (Homo sapiens) [17]. The composite z-score in the test with Torsin-1A (Homo sapiens) [18] is -1.43; in test [19], -0.753. For the same compound, the z-score in test [7] was -0.374; in [9], 0.169 (inactive); in test [11], 0.394 (inactive); in [12], 0.995 (inactive); in test [13] it was -0.619 (inactive); in [14], -0.544 (inactive).

Take `CC(C)(C)OC(=O)CC[C@@]1(C(=O)O)N=C(c2ccc(OCCCO)cc2)O[C@@H]1c1ccccc1`: the composite z-score in test [1] is 1.52; in test [2], 0.716; in test [3] it was -0.219; in test [4], 0.506; in [5], 0.0761; in test [6], -0.228. For the same compound, the composite z-score in the test on Lefty1 was -0.643; in test [8], -0.0131; in test [10] it was -0.181; in test [15] it was 0.0425; in test [16] it was 0.0154; with Torsin-1A (Homo sapiens) [17] it was 0.961. Further, the composite z-score with Torsin-1A (Homo sapiens) [18] is 0.694; in [19], -0.736. In addition, the z-score was -0.161 in [7]; 0.383 (inactive) in test [9]; -0.97 (inactive) in test [11]; -0.335 (inactive) in test [12]; -0.94 (inactive) in test [13]; -0.374 (inactive) in test [14].
